From PubChem BioAssay AID651956 (Broad Institute, 2012) come the findings set out here.

The structures appear in SMILES notation. Potency and affinity values are given separately. Results filed as inconclusive are left out. Where a call stands in place of a potency, no number is given. The source made the active and inactive calls.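 How the source made its calls: active means in every test run, a fitted half-maximal concentration for signal decrease at or below twice the highest tested concentration; inconclusive means runs disagree, flat 30 to 70% decrease, or poor fit; inactive means the rest.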

This test can be described thus: miR-122 activators in hepatoma reporter cells, dose response, cell-based, Huh7 psiCHECK-miR122, Renilla luciferase, cherry-picked (AID 651956).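 Further: Renilla luciferase from a miR-122 sensor reporter so lower signal means miR-122 activation.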 To be noted: 48 h; series mostly up to 35 µM.
For the compound `CCNC(=O)Nc1ccc2c(c1)C(=O)N(C)[C@H]1CC[C@H](CC(=O)NCc3ccccc3F)O[C@H]1CO2`, the compound was called inactive. As for `CC(=O)N(C[C@@H]1N[C@@H](CO)[C@H]1c1ccc(-c2ccccc2)cc1)C(C)C`, the compound was classed as inactive. With `CCNC(=O)Nc1ccc2c(c1)C(=O)N(C)[C@H]1CC[C@H](CC(=O)NCCN3CCCC3)O[C@@H]1CO2`, the call was inactive.

Take `Cc1cc(C)cc(Oc2ccc(NC(=O)C3CC=CCC3C(=O)O)cc2)c1` (centres undefined): the compound was classed as inactive. The value for `COC(=O)C[C@@H]1CC[C@@H]2[C@@H](COc3ccc(NS(=O)(=O)c4ccccc4F)cc3C(=O)N2C)O1` was “inactive”; that for `CN1C(=O)c2cc(NC(=O)C3CCOCC3)ccc2OC[C@H]2O[C@H](CC(=O)NCc3ccc4c(c3)OCO4)CC[C@@H]21` was “inactive”. On to `CN(C)CCCNC(=O)C[C@@H]1CC[C@H]2[C@@H](COc3ccc(NC(=O)c4cccc(F)c4)cc3C(=O)N2C)O1`, for which the call was inactive. `COC(=O)C[C@@H]1CC[C@@H]2[C@@H](COc3ccc(NC(=O)Nc4cccc(C#N)c4)cc3C(=O)N2C)O1`: the outcome was inactive.

Regarding `COc1ccc(N2CCc3c(C)nc4c(OC)cc(OC)cc4c32)c(OC)c1`, the result was inactive.

As to `CNC[C@H]1Oc2cc(C#CC3CCCCC3)ccc2S(=O)(=O)N([C@H](C)CO)C[C@@H]1C`, the call was inactive.

With `N#Cc1ccc(C(=O)Nc2ccc(N3CCN(C(=O)c4ccco4)CC3)cc2)c(F)c1`, the compound was classed as inactive.

In the case of `CNC(=O)C[C@H]1CC[C@@H]2[C@@H](COc3ccc(NC(=O)C(C)C)cc3C(=O)N2C)O1`, the result was inactive. The value for `COC(=O)C[C@H]1CC[C@@H]2[C@@H](COc3ccc(NC(=O)Nc4cccc(F)c4)cc3C(=O)N2C)O1` was “inactive”. Consider `O=C(Nc1nc(-c2cc3ccccc3o2)cs1)c1ccc(S(=O)(=O)N2CCCC2)cc1`, for which the compound was classed as inactive.

`COc1cccc(NC(=O)Nc2ccc3c(c2)C(=O)N(C)[C@@H]2CC[C@H](CC(=O)O)O[C@H]2CO3)c1`: the compound was classed as inactive. For `CCN(CC)S(=O)(=O)c1ccc(NC(=O)Nc2cccc(C(F)(F)F)c2)cc1` the value was “inactive”; for `CCCCN1C=C(C(=O)OC)C(c2ccccc2C(F)(F)F)C(C(=O)OC)=C1`, “inactive”; for `CO[C@H]1CN(C)C(=O)c2ccc(NS(C)(=O)=O)cc2OC[C@H](C)N(C(=O)CN(C)C)C[C@H]1C`, “inactive”. For `CN1C(=O)c2cc(NC(=O)c3cccs3)ccc2OC[C@H]2O[C@@H](CC(=O)NCCN3CCCCC3)CC[C@H]21` the value was “inactive”. The value for `Cc1cccc(NC(=O)C[C@H]2CC[C@H]3[C@@H](COc4ccc(NC(=O)NC(C)C)cc4C(=O)N3C)O2)c1` was “inactive”. Consider `CCCNC(=O)C[C@H]1CC[C@@H]2[C@H](COc3ccc(NC(=O)c4cc(F)cc(F)c4)cc3C(=O)N2C)O1`, for which the compound was called inactive.

For the compound `CC(C)C(=O)Nc1ccc2c(c1)C(=O)N(C)[C@@H]1CC[C@H](CC(=O)O)O[C@H]1CO2`, the outcome was inactive.

Consider `CCCNC(=O)C[C@@H]1CC[C@@H]2[C@H](COc3ccc(NC(=O)c4cc(F)cc(F)c4)cc3C(=O)N2C)O1`, for which the compound was called inactive. On to `CC(C)C(=O)Nc1ccc2c(c1)C(=O)N(C)[C@H]1CC[C@H](CC(=O)Nc3cccc(F)c3)O[C@@H]1CO2`, for which the compound was called inactive. With `CCCNC(=O)N1C[C@@H]2[C@H](c3ccccc31)[C@H](CO)N2C(=O)C1CCOCC1`, the compound was classed as inactive. Consider `CC(C)C(=O)Nc1ccc2c(c1)C(=O)N(C)[C@@H]1CC[C@H](CC(=O)NCC3CC3)O[C@H]1CO2`, for which the outcome was inactive. With `COCC(=O)N(C[C@H]1[C@H](c2ccccc2)[C@H](CO)N1C(=O)NC(C)C)C(C)C`, the call was inactive.

Take `CC(C)CC#Cc1ccc([C@H]2[C@@H](CO)N3CCCCN(S(=O)(=O)Cc4ccccc4)C[C@H]23)cc1`: the outcome was inactive. Turning to `CC(C)CC#Cc1ccc2c(c1)O[C@H](CN(C)C(=O)c1cnccn1)[C@H](C)CN([C@H](C)CO)S2(=O)=O`, the result was inactive. For `COc1cc2nc(C3CCC3)n(NC(=O)C3CCCC(OC)C3)c(=O)c2cc1OC` (centres undefined) the value was “inactive”; for `CC(=O)Nc1ccc(-c2cc(-c3ccc(NC(C)=O)cc3)nc(-c3ccc(NC(C)=O)cc3)n2)cc1`, “inactive”.

Consider `C/C=C/c1ccc([C@H]2[C@@H](CO)N(C(=O)C3CC3)[C@H]2CN(C)C(=O)CC2CC2)cc1`, for which the compound was called inactive. As for `COc1ccc(C(=O)N2C[C@H]3[C@@H](c4ccccc42)[C@@H](CO)N3C(=O)Cc2ccccn2)cc1`, the compound was called inactive. Regarding `C/C=C/c1ccc([C@H]2[C@@H](CO)N(C(C)=O)[C@@H]2CN(C(=O)COC)C(C)C)cc1`, the result was inactive.
